Data on 59 molecules can be found in PubChem BioAssay AID651739 (Broad Institute, 2012).

Out of some 5,600 compounds screened, about 4,100 (73%) were called active. Roughly 4% stayed inconclusive and do not appear here. So high a share suggests a set chosen from earlier hits. A selection follows. Values without a mark were called inactive.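 Rule for the calls: active = mean replicate inhibition above about 95% and at least 55% of replicates individually reaching it (limit read from the data); inconclusive = only one of the two criteria is met; inactive = neither criterion is met.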

The assay is described as follows: T. cruzi intracellular proliferation inhibitors, confirmation, cell-based, NIH3T3 host, beta-gal parasite, luminescence, cherry-pick (AID 651739). To be noted: T. cruzi beta-gal in NIH3T3, GalScreen luminescence, 90 h; at 8.35 µM; active compounds read high.
The term inhibition denotes the relative decrease from the control value, in per cent. Consider `O=C(c1cccc(F)c1)N1CC[C@@H]2[C@@H](CO)Nc3ccc(C#Cc4cccc(F)c4)cc3[C@@H]21`, for which the inhibition is 106% (active).

For the molecule `C[C@@H]1CN([C@H](C)CO)C(=O)c2cc(NS(=O)(=O)c3cccs3)ccc2O[C@@H](C)CCCCO[C@H]1CN(C)Cc1ccc(C(F)(F)F)cc1`, the inhibition is 101% (active).

`CC(C)NC(=O)Nc1ccc2c(c1)C(=O)N([C@H](C)CO)C[C@H](C)[C@H](CN(C)C(=O)Nc1ccc(C(F)(F)F)cc1)OCCCC[C@@H](C)O2`: the inhibition is 110% (active). `C[C@@H]1CN([C@@H](C)CO)C(=O)CCCn2cc(nn2)CO[C@@H]1CN(C)S(=O)(=O)c1ccccc1F`: the inhibition is -12.9%.

Regarding `C[C@H](O)C#Cc1ccc([C@@H]2[C@H]3CN(S(=O)(=O)c4ccccc4)CCCCN3[C@H]2CO)cc1`, the inhibition was 32.8%.

`CC(=O)N1CC[C@@H]2[C@H](CO)Nc3ccc(C#Cc4ccccc4F)cc3[C@@H]21`: the inhibition is 70.2%. Consider `C[C@@H]1CCCCO[C@H](CN(C)Cc2ccccc2)[C@@H](C)CN([C@@H](C)CO)C(=O)c2cc(NC(=O)Nc3ccc(F)cc3)ccc2O1`, for which the inhibition was 101% (active). For `C[C@@H]1CN([C@H](C)CO)S(=O)(=O)c2ccc(-c3cccc(C#N)c3)cc2O[C@@H]1CN(C)C(=O)Nc1ccccc1F`, the inhibition is 86.6%. Take `COc1ccc(S(=O)(=O)Nc2ccc3c(c2)C(=O)N([C@H](C)CO)C[C@H](C)[C@H](CN(C)Cc2ccc(C(F)(F)F)cc2)O3)cc1`: the inhibition was 106% (active). As for `C[C@@H]1CN([C@H](C)CO)S(=O)(=O)c2ccc(C#CC3CCCC3)cc2O[C@@H]1CN(C)C(=O)Cc1ccncc1`, the inhibition is 92.6%.

Consider `C[C@@H]1CCCCO[C@H](CN(C)Cc2ccc(C(F)(F)F)cc2)[C@H](C)CN([C@H](C)CO)C(=O)c2cc(NC(=O)Nc3ccc(F)cc3)ccc2O1`, for which the inhibition was 96.3% (active). Under `O=S(=O)(c1ccc(F)cc1)N1CCCCN2[C@H](C1)[C@H](c1ccc(C3=CCCCC3)cc1)[C@@H]2CO` stands 106% (active); under `COc1ccc(S(=O)(=O)N(C)C[C@H]2Oc3c(NC(=O)Nc4cccc5ccccc45)cccc3C(=O)N([C@@H](C)CO)C[C@H]2C)cc1`, 98.8% (active). Turning to `Cc1ccc(-c2ccc3c(c2)O[C@H](CN(C)C)[C@@H](C)CN([C@H](C)CO)S3(=O)=O)cc1`, the inhibition was 88%. As to `C[C@H](CO)N1C[C@H](C)[C@H](CN(C)C(=O)C2CCCCC2)Oc2ncc(C#Cc3cccc(F)c3)cc2C1=O`, the inhibition was 102% (active). Take `CC(C)CC#Cc1ccc2c(c1)O[C@H](CN(C)C(=O)C1CC1)[C@@H](C)CN([C@@H](C)CO)S2(=O)=O`: the inhibition is 111% (active). Consider `C[C@H]1CN([C@@H](C)CO)S(=O)(=O)c2ccc(C3=CCCCC3)cc2O[C@@H]1CN(C)Cc1ccccc1`, for which the inhibition was 102% (active). As for `CC(C)C#Cc1ccc([C@H]2[C@H](CO)N3CCCCN(C(=O)NC(C)C)C[C@@H]23)cc1`, the inhibition was 103% (active). Turning to `Cc1noc(C)c1S(=O)(=O)Nc1ccc2c(c1)C(=O)N([C@@H](C)CO)C[C@H](C)[C@@H](CN(C)C(=O)Nc1cccc3ccccc13)OCCCC[C@H](C)O2`, the inhibition is 99.4% (active). Consider `C[C@@H]1CN([C@@H](C)CO)S(=O)(=O)c2ccc(C#Cc3ccc(F)cc3)cc2O[C@H]1CN(C)S(C)(=O)=O`, for which the inhibition is 85.8%.

Regarding `Cc1noc(C)c1S(=O)(=O)N(C)C[C@H]1Oc2ccc(N(C)C)cc2CC(=O)N([C@H](C)CO)C[C@@H]1C`, the inhibition is -37.8%. `C[C@@H]1CN([C@H](C)CO)S(=O)(=O)c2ccc(C#C[C@@H](C)O)cc2O[C@@H]1CN(C)Cc1ccc(-c2ccccc2)cc1`: the inhibition was 96.5% (active). As for `O=C(C1CCC1)N1CCCCN2[C@H](CO)[C@H](c3ccc(-c4ccncc4)cc3)[C@@H]2C1`, the inhibition is 103% (active). In the case of `C[C@H](CO)N1C[C@H](C)[C@@H](CN(C)S(=O)(=O)c2ccccc2F)Oc2ncc(C#Cc3ccccc3F)cc2C1=O` it was 106% (active); in that of `OC[C@@H]1[C@H](c2ccc(C#CC3(O)CCCC3)cc2)[C@H]2CN(Cc3cncnc3)CCCCN12`, 99.2% (active); in that of `C[C@@H]1CN([C@@H](C)CO)C(=O)Cc2cc(NC(=O)C3CCCCC3)ccc2O[C@@H]1CN(C)Cc1ccc(C(=O)Nc2ccccc2N)cc1`, 103% (active). Consider `COCC(=O)N1CC[C@@H]2[C@@H](CO)Nc3ccc(-c4cccc(C#N)c4)cc3[C@@H]21`, for which the inhibition was 111% (active). Under `C[C@@H]1CCCCO[C@H](CN(C)C(=O)NC2CCCCC2)[C@H](C)CN([C@H](C)CO)C(=O)c2cc(NS(=O)(=O)c3ccc(Cl)cc3)ccc2O1` stands 106% (active); under `O=C(c1ccccn1)N1CC[C@@H]2[C@H]1c1cc(-c3ccccc3)ccc1N[C@@H]2CO`, 107% (active). In the case of `C[C@@H]1CCCCO[C@H](CN(C)C(=O)Nc2ccc(C(F)(F)F)cc2)[C@H](C)CN([C@H](C)CO)C(=O)c2cc(NC(=O)Nc3ccc(C(F)(F)F)cc3)ccc2O1` it was 109% (active); in that of `OC[C@@H]1Nc2ccc(-c3cccc(F)c3)cc2[C@H]2[C@@H]1CCN2Cc1ccncc1`, 114% (active); in that of `CCCC#Cc1ccc([C@H]2[C@H](CO)N3CCCCN(C(=O)c4ccc5c(c4)OCO5)C[C@@H]23)cc1`, 104% (active). Turning to `C[C@@H]1CCCCO[C@H](CN(C)S(=O)(=O)c2cccs2)[C@H](C)CN([C@H](C)CO)C(=O)c2cc(NS(=O)(=O)c3ccc(F)cc3)ccc2O1`, the inhibition is 109% (active). In the case of `COc1ccc(C#Cc2cnc3c(c2)C(=O)N([C@@H](C)CO)C[C@H](C)[C@@H](CN(C)C(C)=O)O3)cc1` it was 19.7%; in that of `CC(C)NC(=O)N1[C@H](C#N)[C@H](c2ccc(C#CC3CCCCC3)cc2)[C@H]1CO`, 105% (active).

As to `C[C@@H]1CCCCO[C@@H](CN(C)Cc2ccc(C(F)(F)F)cc2)[C@@H](C)CN([C@H](C)CO)C(=O)c2cc(NC(=O)Nc3ccccc3)ccc2O1`, the inhibition is 105% (active). Under `C[C@H]1CN([C@@H](C)CO)C(=O)Cc2cc(NC(=O)Cc3cn(C)c4ccccc34)ccc2O[C@@H]1CN(C)Cc1ccccc1` stands 77.4%; under `COCC(=O)N(C)C[C@@H]1Oc2ncc(C#Cc3ccccc3OC)cc2C(=O)N([C@@H](C)CO)C[C@H]1C`, 109% (active). As to `CCCN(C)C[C@H]1Oc2cc(C#CC3CCCC3)ccc2S(=O)(=O)N([C@H](C)CO)C[C@@H]1C`, the inhibition is 105% (active). As for `C[C@@H]1CN([C@@H](C)CO)C(=O)c2cc(C#CC3CCCCC3)cnc2O[C@H]1CN(C)S(=O)(=O)c1ccccc1`, the inhibition was 107% (active). As for `C[C@H](CO)N1C[C@H](C)[C@@H](CN(C)S(=O)(=O)c2ccccc2)Oc2ncc(C#Cc3ccccc3F)cc2C1=O`, the inhibition was 111% (active). Under `CN1c2ccc(-c3ccccc3)cc2[C@H]2[C@H](CCN2C(=O)Cc2ccccn2)[C@H]1CO` stands 88.9%; under `C[C@H](CO)N1C[C@H](C)[C@@H](CN(C)Cc2ccc(C(F)(F)F)cc2)OCCCC[C@H](C)Oc2ccc(NC(=O)C3CCCCC3)cc2C1=O`, 98.1% (active). Turning to `O=S(=O)(Cc1ccccc1)N1CCCCN2[C@@H](CO)[C@H](c3ccc(-c4ccccc4)cc3)[C@@H]2C1`, the inhibition was 97.9% (active). As to `COc1ccc(-c2ccc3c(c2)[C@@H]2[C@@H](CCN2C(=O)Cc2ccccn2)[C@H](CO)N3C)cc1`, the inhibition is 108% (active). For the molecule `CN1c2ccc(-c3ccccc3)cc2[C@@H]2[C@@H](CCN2C(=O)c2ccncc2)[C@@H]1CO`, the inhibition was 100% (active). `C[C@@H]1CCCCO[C@@H](CN(C)Cc2ccc(Cl)c(Cl)c2)[C@H](C)CN([C@H](C)CO)C(=O)c2cc(NC(=O)Nc3ccc(F)cc3)ccc2O1`: the inhibition was 88.5%. In the case of `CC(=O)N(C)C[C@@H]1[C@@H](c2ccc(-c3ccccc3F)cc2)[C@@H](CO)N1C(C)=O`, the inhibition is 19.8%. Under `C[C@H]1CN([C@@H](C)CO)C(=O)c2ccccc2-c2ccccc2CO[C@@H]1CN(C)S(=O)(=O)c1ccc(C(F)(F)F)cc1` stands 99.2% (active). For `O=C(C[C@H]1CC[C@@H]2[C@H](COC[C@H](O)CN2Cc2ccc(Oc3ccccc3)cc2)O1)N1CCN(c2ccccc2)CC1`, the inhibition is 101% (active). Turning to `C[C@@H](O)C#Cc1ccc([C@@H]2[C@H](CO)N3CCCCN(S(=O)(=O)c4ccccc4)C[C@@H]23)cc1`, the inhibition is 62.6%. As for `Cc1ccc(S(=O)(=O)Nc2ccc3c(c2)C(=O)N([C@H](C)CO)C[C@H](C)[C@H](CN(C)C(=O)Nc2ccc(F)cc2)OCCCC[C@H](C)O3)cc1`, the inhibition was 108% (active). Turning to `COc1ccc(NC(=O)Nc2ccc3c(c2)C(=O)N([C@H](C)CO)C[C@H](C)[C@H](CN(C)S(=O)(=O)c2ccc(Cl)cc2)OCCCC[C@H](C)O3)cc1`, the inhibition is 104% (active). `O=C(c1cnccn1)N1CC[C@@H]2[C@H](CO)Nc3ccc(-c4cccc(F)c4)cc3[C@@H]21`: the inhibition was 109% (active).

Regarding `C[C@H]1CN([C@@H](C)CO)C(=O)c2cc(C#CC3CCCCC3)cnc2O[C@H]1CN(C)S(=O)(=O)c1ccccc1`, the inhibition was 108% (active).

Turning to `C[C@@H]1CN([C@@H](C)CO)S(=O)(=O)c2ccc(C#Cc3ccc(F)cc3)cc2O[C@H]1CN(C)C(=O)c1ccccn1`, the inhibition is 108% (active). For the molecule `C[C@H]1CN([C@@H](C)CO)S(=O)(=O)c2ccc(C#CC3CCCC3)cc2O[C@@H]1CN(C)C(=O)c1cccc(F)c1`, the inhibition is 96.6% (active). In the case of `Cc1ccc(S(=O)(=O)N(C)C[C@H]2OCCCC[C@H](C)Oc3ccc(NC(=O)Cc4ccccc4)cc3C(=O)N([C@@H](C)CO)C[C@@H]2C)cc1`, the inhibition is 110% (active). Take `C[C@H](CO)N1C[C@H](C)[C@H](CN(C)Cc2ccc(-c3ccccc3)cc2)Oc2ccc(NC(=O)Nc3ccc(F)cc3)cc2CC1=O`: the inhibition is 110% (active).
